Experimental findings from PubChem BioAssay (Tox21) are described below.

The nature of test [1]: qHTS assay to identify small molecule antagonists of the estrogen receptor alpha (ER-alpha) signaling pathway using the BG1 cell line in the presence of 0.1 nM 17-beta-estradiol - cell viability counter screen (AID 1259241). Further: nearly all actives have a fitted effect of over 40% in size. A digest of the protocol:
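The cell line endogenously expresses full-length ER-alpha and carries four EREs driving luciferase. Cells are cultured 5 days hormone-free, treated 22 hr with compounds and 0.1 nM estradiol, then viability is read by fluorescence.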
(In general: qHTS replaces the single test concentration by a dilution series.)

Test [2] is described as follows: qHTS assay to identify small molecule antagonists of the androgen receptor (AR) signaling pathway using the MDA cell line in the presence of 0.5 nM R1881 - cell viability counter screen (AID 1259242). Further: nearly all actives have a fitted effect of over 45% in size. The method in brief:
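Fluorescence from CellTiter-Fluor, which reports protease activity of live cells, was read 30 min after reagent addition to MDA-kb2 cells that had been incubated 16 hr with compound and 0.5 nM R1881.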

Test [3] can be described thus: qHTS assay to identify small molecule HDAC inhibitors (AID 1259364). Further: top concentration of the series differs between compounds; nearly all actives have a fitted effect of over 45% in size. The method in brief: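 Endogenous HDAC class I/II activity was measured in wild-type HCT-116 cells by HDAC-Glo luminescence after 2 h compound treatment.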
Test [4] is described as follows: qHTS assay to identify small molecule HDAC inhibitors - cell viability counter screen (AID 1259365). Further: series mostly up to about 92 µM; nearly all actives have a fitted effect of over 50% in size. The method in brief: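 Viability readout: CellTiter-Glo luminescence. Wild-type HCT-116 cells, 2hr compound treatment following overnight attachment at 37 C.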
Test [5] can be described thus: qHTS assay to identify small molecule agonists of the sonic hedgehog signaling (Shh) pathway - cell viability counter screen (AID 1259366). Further: nearly all actives have a fitted effect of over 50% in size. A digest of the protocol:
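Viability measured fluorometrically (CellTiter-Fluor, 1hr, 37C) in 3T3 Gli1-Luc reporter cells after 23hr compound exposure within a 24hr incubation at 37C/5% CO2.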

A short description of test [6]: qHTS assay to identify small molecule antagonists of the sonic hedgehog signaling (Shh) pathway - cell viability counter screen (AID 1259367). Further: nearly all actives have a fitted effect of over 55% in size. A digest of the protocol:
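Cells: 3T3 Gli1-Luc, 2,000/well, 4 hr pre-incubation. Compounds in DMSO, then conditioned medium. Incubation 24 hr, 37C, 5% CO2. CellTiter-Fluor at 23 hr, 1 hr, fluorescence.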

The nature of test [7]: qHTS assay to identify small molecule agonists of the sonic hedgehog signaling (Shh) pathway (AID 1259368; calls by dose curve;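 further: NIH/3T3-derived 3T3Gli1-Luc cells carrying a stable Gli1-driven firefly luciferase reporter; series mostly up to about 92 µM; nearly all actives have a fitted effect of over 15% in size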). A digest of the protocol:
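Luminescent signal was taken as a measure of Gli1-controlled luciferase expression in stably transfected NIH/3T3-derived cells that had been treated for 24 hr with compounds delivered in DMSO.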

Test [8] addresses Estrogen receptor beta (Homo sapiens) (UniProt Q92731). Nature of the test: qHTS assay to identify small molecule agonists of the estrogen receptor beta (ER-beta) signaling pathway (AID 1259377; active means well fitted activation curve with a large enough effect in the signal ratio in the repeat runs, not every such curve was filed as active; the % refers to the signal ratio). A digest of the protocol: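 A UAS-controlled beta-lactamase reporter in ER-beta-UAS-bla HEK293T cells reports receptor activation. Compounds act for 16 hr at 37C in 2% charcoal-stripped serum, and a FRET substrate is read by fluorescence after 2 hours.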

For test [9] the target is unchanged. Nature of the test: qHTS assay to identify small molecule antagonists of the estrogen receptor beta (ER-beta) signaling pathway (AID 1259378; active means well fitted inhibition curve with a large enough effect in the signal ratio in the repeat runs, not every such curve was filed as active; the % refers to the signal ratio). A digest of the protocol: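 Antagonist mode: compounds added to beta-lactamase reporter HEK293T ER-beta-UAS cells stimulated with E2 (1nM final), 16 hr at 37C. LiveBLAzer B/G FRET substrate, 2 hours room temperature, fluorescence read-out.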

A short description of test [10]: qHTS assay to identify small molecule agonists of the androgen receptor (AR) signaling pathway in the presence of an antagonist - cell viability counter screen (AID 1259379). Further: nearly all actives have a fitted effect of over 25% in size. Further: potency means the concentration at half of the fitted maximal effect. A digest of the protocol: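 In MDA-kb2 cells (human breast carcinoma, MMTV-luciferase), compounds at 15 concentrations plus 3.0uM nilutamide; 16 hr, 37C, 0% CO2; CellTiter-Fluor fluorescence read for viability.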

Test [11] can be described thus: qHTS assay to identify small molecule agonists of the estrogen receptor beta (ER-beta) signaling pathway - cell viability counter screen (AID 1259380). Further: nearly all actives have a fitted effect of over 30% in size. Further: potency means the concentration at half of the fitted maximal effect. The method in brief: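 Viability of ER-beta-UAS-bla HEK293T cells was determined by CellTiter-Glo luminescence following 16 hr treatment with test compounds at 37C.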
A short description of test [12]: qHTS assay to identify small molecule antagonists of the estrogen receptor beta (ER-beta) signaling pathway - cell viability counter screen (AID 1259382). Further: nearly all actives have a fitted effect of over 55% in size. Further: potency means the concentration at half of the fitted maximal effect. The method in brief: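 Tox21 10K library tested in qHTS format on ER-beta-bla HEK293T cells stimulated with 1nM E2; 16 hr treatment at 37C. Same-well CellTiter-Glo luminescence served as the cell viability measure.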

A short description of test [13]: qHTS assay to identify small molecule antagonists of the sonic hedgehog signaling (Shh) pathway (AID 1259369; calls by dose curve; further: nearly all actives have a fitted effect of over 45% in size). The method in brief: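 Screening used 3T3Gli1-Luc cells at 2,000 per well, compounds delivered in DMSO, and conditioned medium as agonist stimulus; plates incubated 24hr at 37 C and 5% CO2 before a 30min luciferase step.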
A short description of test [14]: qHTS assay to identify small molecule agonists or antagonists of the thyroid stimulating hormone receptor (TSHR) signaling pathway - wild type cell line counter screen (AID 1259384; calls by dose curve). A digest of the protocol:
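Counter screen in untransfected Hek293: compounds (15-point titration, triplicate) plus phosphodiesterase inhibitor Ro20-1724 added after 18 h plating; 30 min RT. Intracellular cAMP via competitive d2/cryptate immunoassay, 1 h incubation.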

The target in test [15] is Thyrotropin receptor (Homo sapiens) (UniProt P16473). Nature of the test: qHTS assay to identify small molecule antagonists of the thyroid stimulating hormone receptor (TSHR) signaling pathway (AID 1259385; calls by dose curve; further: nearly all actives have a fitted effect of over 20% in size). A digest of the protocol: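 Antagonist mode: compound-treated TSHR-expressing HEK293 cells were stimulated with 1.5 ng/mL TSH (final) in presence of Ro20-1724 for 30 min at RT. HTRF cAMP detection after 1 h; each compound tested at 15 concentrations, triplicate.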

Test [16] deals with Androgen receptor (Homo sapiens) (UniProt P10275). Nature of the test: qHTS assay to identify small molecule agonists of the androgen receptor (AR) signaling pathway in the presence of an antagonist (AID 1259381; calls by dose curve; further: nearly all actives have a fitted effect of over 15% in size). A digest of the protocol: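 Here, 15-concentration compound series were pin-transferred onto MDA-kb2 MMTV-luciferase cells already dosed with nilutamide (3.0uM final). After 16hr at 37C, ONE-Glo was added and luminescence read 30min later at room temperature.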

Molecules are shown by their SMILES. Records with an inconclusive call do not appear. Calls of active or inactive are those of the source. Unless noted, the call rests on the fitted dose curve; in most records, active means well fitted curve in the direction sought with a large enough effect in the repeat runs; inconclusive means weak or mixed curves; inactive means no such curve, though single readings can be large; an effect the other way counts as inactive or inconclusive.

Chain of Estrogen receptor beta (Homo sapiens) (Q92731 whole entry, looked up): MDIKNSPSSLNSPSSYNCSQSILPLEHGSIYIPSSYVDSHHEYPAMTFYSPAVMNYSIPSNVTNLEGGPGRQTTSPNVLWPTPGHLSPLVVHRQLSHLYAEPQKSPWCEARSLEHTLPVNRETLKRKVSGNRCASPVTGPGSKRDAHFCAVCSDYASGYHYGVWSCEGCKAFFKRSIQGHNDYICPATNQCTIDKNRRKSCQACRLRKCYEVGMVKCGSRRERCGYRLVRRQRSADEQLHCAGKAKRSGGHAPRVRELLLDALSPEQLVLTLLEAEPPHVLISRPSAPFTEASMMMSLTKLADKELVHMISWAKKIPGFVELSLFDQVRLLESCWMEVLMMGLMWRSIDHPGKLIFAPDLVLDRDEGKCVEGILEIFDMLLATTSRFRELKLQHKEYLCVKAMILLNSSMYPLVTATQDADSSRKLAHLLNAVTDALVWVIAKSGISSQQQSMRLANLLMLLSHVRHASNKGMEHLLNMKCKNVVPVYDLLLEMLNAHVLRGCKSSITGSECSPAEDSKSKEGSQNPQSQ
Chain of Thyrotropin receptor (Homo sapiens) (P16473 whole entry, looked up): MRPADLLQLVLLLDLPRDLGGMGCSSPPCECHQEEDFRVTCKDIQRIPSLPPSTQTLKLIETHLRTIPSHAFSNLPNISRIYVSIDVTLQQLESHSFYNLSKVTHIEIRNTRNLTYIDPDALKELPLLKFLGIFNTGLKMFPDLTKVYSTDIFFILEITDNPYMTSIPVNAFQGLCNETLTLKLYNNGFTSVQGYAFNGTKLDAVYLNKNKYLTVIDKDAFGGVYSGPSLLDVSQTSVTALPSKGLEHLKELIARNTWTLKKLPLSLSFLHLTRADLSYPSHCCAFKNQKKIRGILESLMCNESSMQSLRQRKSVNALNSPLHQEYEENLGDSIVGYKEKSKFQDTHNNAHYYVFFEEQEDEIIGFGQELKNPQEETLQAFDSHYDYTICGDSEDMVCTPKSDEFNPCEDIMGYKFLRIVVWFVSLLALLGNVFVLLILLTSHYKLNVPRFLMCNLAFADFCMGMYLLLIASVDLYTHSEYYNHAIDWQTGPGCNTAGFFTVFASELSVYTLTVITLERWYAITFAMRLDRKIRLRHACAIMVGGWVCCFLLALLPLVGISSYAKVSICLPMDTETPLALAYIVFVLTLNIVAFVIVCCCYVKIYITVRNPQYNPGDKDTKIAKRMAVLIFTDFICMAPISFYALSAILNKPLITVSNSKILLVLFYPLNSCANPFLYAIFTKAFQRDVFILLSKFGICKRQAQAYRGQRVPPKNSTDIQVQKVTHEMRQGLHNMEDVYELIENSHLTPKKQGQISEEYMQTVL
Chain of Androgen receptor (Homo sapiens) (P10275 whole entry, looked up): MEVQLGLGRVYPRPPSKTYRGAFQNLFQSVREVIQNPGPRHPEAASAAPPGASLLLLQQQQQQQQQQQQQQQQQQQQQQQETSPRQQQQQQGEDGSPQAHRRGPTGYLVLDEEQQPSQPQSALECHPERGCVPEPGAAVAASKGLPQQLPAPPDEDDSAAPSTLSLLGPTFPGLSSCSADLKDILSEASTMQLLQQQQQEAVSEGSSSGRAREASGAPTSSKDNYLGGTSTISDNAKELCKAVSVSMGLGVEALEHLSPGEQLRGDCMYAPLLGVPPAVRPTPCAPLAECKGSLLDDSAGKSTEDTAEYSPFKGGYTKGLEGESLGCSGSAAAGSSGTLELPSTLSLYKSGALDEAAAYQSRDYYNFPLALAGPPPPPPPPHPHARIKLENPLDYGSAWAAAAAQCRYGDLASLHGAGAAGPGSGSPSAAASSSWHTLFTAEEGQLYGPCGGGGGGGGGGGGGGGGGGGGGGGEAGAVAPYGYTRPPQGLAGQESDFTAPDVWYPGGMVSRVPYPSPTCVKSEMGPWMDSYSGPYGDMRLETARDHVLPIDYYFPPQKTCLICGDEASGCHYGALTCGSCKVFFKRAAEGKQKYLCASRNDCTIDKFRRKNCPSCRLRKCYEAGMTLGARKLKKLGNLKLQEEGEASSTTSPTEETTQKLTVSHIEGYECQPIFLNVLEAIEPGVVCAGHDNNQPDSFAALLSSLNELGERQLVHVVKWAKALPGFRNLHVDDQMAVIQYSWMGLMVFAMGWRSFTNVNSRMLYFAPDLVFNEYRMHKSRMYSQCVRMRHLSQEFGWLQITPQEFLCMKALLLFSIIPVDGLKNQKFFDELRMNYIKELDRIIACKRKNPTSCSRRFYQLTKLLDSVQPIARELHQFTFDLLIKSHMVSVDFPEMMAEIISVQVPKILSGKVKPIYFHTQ

As to `C=CC(C)(O)CC/C=C(/C)CCC=C(C)C` (centres undefined), the Potency result in test [1], in [2], in test [3], in test [5], in test [6] and in test [7] was “inactive” in each case. The Potency result in test [8], in test [9], in test [10], in [11] and in [12] was “inactive” each time. The compound was called inactive in test [4].
Regarding `[O-][n+]1ccc(Cl)cc1`, the Potency entry in [1], in test [2], in test [3], in test [5], in test [6] and in test [7] was “inactive” each time. The Potency result in test [13], in [10] and in [12] was “inactive” each time. Besides, the outcome in test [4] was inactive.
With `C=CC(C)CCC=C(C)C` (centres undefined), the Potency entry in test [1], in test [2], in [3], in [5], in test [6] and in test [7] was “inactive” each time. The Potency entry in test [13], in test [10], in test [11], in [12] and in test [15] was “inactive” throughout. Besides, the compound was called inactive in test [14].
As for `CC(=O)Oc1cccc2c1C(=O)c1c(OC(C)=O)cc(C(=O)O)cc1C2=O`, the Potency entry in test [3], in test [5], in [7], in test [13], in [11] and in test [16] was “inactive” in each case. Moreover, the Potency entry in test [12] and in test [15] was “inactive” in each case. In test [10], the Potency was 26.6 µM (active). In addition, in test [14], the result was inactive.
For `OCCOc1cccc(OCCO)c1`, the Potency result in [1], in test [2], in test [5], in [6], in [7] and in test [13] was “inactive” each time. The Potency result in test [10], in [11], in test [12] and in test [15] was “inactive” in each case. For the same compound, the result in [4] and in [14] was inactive.
In the case of `O=C(O)CNc1ccccc1`, the Potency entry in test [1], in [2], in [3], in test [5], in test [6] and in test [7] was “inactive” throughout. Further, the Potency result in [13], in test [10], in test [11], in test [12] and in [15] was “inactive” throughout. Besides, the call in test [14] was inactive.
Turning to `O=C(O)c1ccccc1[N+](=O)[O-]`, the Potency result in test [1], in [2], in test [3], in test [5], in [7] and in test [13] was “inactive” each time. Also, the Potency entry in test [8], in [9], in test [10], in test [11], in test [12] and in test [15] was “inactive” each time. The compound was called inactive in test [4] and in test [14].
With `CC(C)(Cc1c[nH]c2ccccc12)NCC(O)COc1ccccc1C#N` (centres undefined), the Potency entry in [1], in [2], in test [3], in test [6], in test [7] and in test [8] was “inactive” each time. Also, the Potency result in test [10] and in test [15] was “inactive” each time. The result in [4] and in [14] was inactive. Moreover, the Potency in test [11] was 29.8 µM (active); in test [12], 26.6 µM (active).
On to `CCOC(C)OCC`, for which the Potency entry in test [1], in test [2], in test [5], in test [7], in [13] and in [8] was “inactive” throughout. Also, the Potency result in test [9], in test [11] and in test [12] was “inactive” in each case. The compound was classed as inactive in test [4].
